# Screening data as filed in PubChem BioAssay.
# The entries come from a sample that favours hits as a whole.
# BL2 CD40 inh: CD40 pathway inhibition in BL2 cells. inhibition, % at 10 µM. hit rate 0.94% among 83,000. BL2 NF-kB luciferase reporter, CD40L-induced, 4 h;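 active = mean inhibition of at least 50% with a set share of replicates also reaching that level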;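 note: 0% = neutral control wells and 100% = IKK inhibitor VII at 50 µM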
# * marks the source's active call; other numbers are inactive results; i = inactive; ! = not active in a repeat; [ ] = dose if it differs, or a comment.
SMILES,BL2 CD40 inh
COc1ccc2c3c(n(C)c2c1)[C@@H](CO)N(S(C)(=O)=O)CC31CCN(Cc2cncnc2)CC1,-1.2[25 µM]
CCN1CCN(C(=O)c2ccc(-c3nc4ccccc4s3)s2)CC1,-45.2
O=C(c1cccc(OCc2ccccc2)c1)N1CCOCC1,-8.0
COc1cccc(S(=O)(=O)N(C)C[C@@H]2OCc3ccccc3-c3c(n(C)c4ccccc34)C(=O)N([C@H](C)CO)C[C@@H]2C)c1,62.5*[25 µM]
COCC(=O)N1C[C@H](C)[C@H](OC)CN(C)C(=O)c2ccc(NC(=O)Nc3cccc(F)c3)cc2OC[C@@H]1C,0.7[25 µM]
O=C(CCN1CCC(c2ccccc2)C1)c1ccc2c(c1)OCCO2 (stereo not given),45.0*
Cc1noc(C)c1S(=O)(=O)N(C)C[C@H]1OCc2ccccc2-c2c(n(C)c3ccccc23)C(=O)N([C@H](C)CO)C[C@H]1C,50.8*[25 µM]
COc1cc2oc(-c3ccc(O)cc3)cc(=O)c2c(OC)c1O,-17.7
CCC(=O)N1[C@H](C(=O)N2CCCCC2)[C@@H](CO)[C@@H]2Cn3c(ccc(-c4cccc(F)c4)c3=O)[C@@H]21,-19.6[25 µM]
COCC#Cc1ccc([C@H]2[C@H]3CN(C(=O)C4CCCC4)CC(=O)N3[C@H]2CO)cc1,-2.8
COc1cccc(NC(=O)C[C@@H]2CC[C@H]3[C@@H](COc4ccc(NC(=O)C5CCCC5)cc4C(=O)N3C)O2)c1,-1.0
OC(CN1CCOCC1)Cn1c(-c2cccc(Cl)c2)nc2ccccc21 (stereo not given),0.4
COc1ccc(C(=O)Nc2ccc(C(=O)OCC(=O)c3ccccc3)cc2)cc1,3.1
OC[C@@H]1[C@@H](c2ccc(/C=C/c3ccccc3)cc2)[C@@H]2CN(Cc3ccncc3)CCCCN12,-18.8[25 µM]
CCS(=O)(=O)N1[C@H](C#N)[C@H](c2ccc(C#Cc3ccccc3F)cc2)[C@@H]1CO,-13.6[25 µM]
COc1ccc(OCCOC(=O)c2cccs2)cc1,-17.4
COc1cccc(S(=O)(=O)N(C)C[C@@H]2OCc3ccccc3-c3c(n(C)c4ccccc34)C(=O)N([C@H](C)CO)C[C@H]2C)c1,64.2*[25 µM]
Cc1noc(C)c1NC(=O)N1C[C@H](O)COC[C@H]2O[C@H](CC(=O)N[C@@H]3CCN(Cc4ccccc4)C3)CC[C@@H]21,-8.3[25 µM]
COc1ccc(S(=O)(=O)Nc2ccc3c(c2)OC[C@@H](C)N(Cc2cc(F)ccc2F)C[C@@H](C)[C@H](OC)CN(C)C3=O)cc1,12.6[25 µM]
Cc1ccc(S(=O)(=O)N2C[C@@H]3N[C@H](C2)C3c2ccc(-c3cccc(C#N)c3)cc2)cc1 (stereo not given in full),21.4[25 µM]
CO[C@H]1CN(C)C(=O)c2cc(NC(=O)C3CCC3)ccc2OC[C@@H](C)N(Cc2ccc(F)cc2)C[C@H]1C,1.1
COC(=O)CN1C(=S)N(c2ccc(F)cc2)C(=O)C1CC(=O)Nc1ccccc1 (stereo not given),16.0
C[C@@H]1CN([C@H](C)CO)C(=O)c2ccccc2-c2ccccc2CO[C@H]1CN(C)C(=O)C1CC1,-6.5
CC(=O)N1[C@H](CO)[C@H](c2ccc(C3=CCCC3)cc2)[C@@H]1CNC(=O)CN(C)C,5.0
CO[C@H](CN(C)Cc1cc(F)ccc1F)[C@H](C)CN(C(=O)Nc1ccc(C(F)(F)F)cc1)[C@H](C)CO,52.6*[25 µM]
SMILES,BL2 CD40 inh
CCCC(NS(=O)(=O)c1ccc(C)cc1)C(=O)O (stereo not given),14.7
C[C@@H]1CN([C@H](C)CO)C(=O)c2ccccc2-c2ccccc2CO[C@@H]1CN(C)C(=O)Oc1ccccc1,1.1
COc1ccc(NC(=O)N2C[C@H]3[C@@H](c4ccccc42)[C@@H](CO)N3C(=O)C2CCCCC2)cc1,-5.4
COc1ccccc1N1C(=O)C2CC(C)=C(C)CC2C1=O (stereo not given),-4.8
COc1ccc(C(=O)NCCN(C)C)c2nc3ccccc3cc12,i
O=C(Nc1ccc2[nH]ccc2c1)c1cccs1,-56.4
N#Cc1cccc(-c2ccc([C@@H]3[C@@H]4CN(S(=O)(=O)c5ccc(-c6ccccc6)cc5)C[C@H]3N4)cc2)c1,60.8*
C[C@@H]1CN(C)C(=O)c2cccc(N)c2O[C@@H]1CN(C)C(=O)OC(C)(C)C,10.3
CC(C)c1ccc(NC(=O)Nc2nc(C(N)COCc3ccccc3)cs2)cc1 (stereo not given),57.0*
O=C(COC(=O)Cc1ccsc1)Nc1ccc(Cl)cc1F,3.1
C[C@H](C(=O)N(C)C[C@H]1OCc2ccccc2-c2ccccc2C(=O)N([C@H](C)CO)C[C@@H]1C)c1ccccc1,-4.9
O=C(c1cccs1)N1CCN(c2nc3ccccc3s2)CC1,-18.7
O=C(Cc1ccccn1)N1CC2(C1)[C@H](c1ccccc1)[C@H](CO)N2C(=O)c1ccncc1,1.9[25 µM]
COc1ccccc1CN(C)C[C@@H]1OCc2ccccc2-c2ccccc2C(=O)N([C@H](C)CO)C[C@@H]1C,-3.1[25 µM]
O=C(Nc1ccc2c(c1)[C@@H]1C[C@H](CC(=O)N3CCCCC3)O[C@@H](CO)[C@@H]1O2)NC1CCCCC1,-4.6[25 µM]
COc1cccc2c1C(=O)c1c(O)c3c(c(O)c1C2=O)C[C@@](O)(C(C)=O)C[C@@H]3OC1CC(N)C(O)C(C)O1 (stereo not given in full),87.2*[25 µM]
COc1ccc(CN(CCC(c2ccccc2)C2CCOC(C)(C)C2)C(C)=O)cc1 (stereo not given),-4.8
O=C(c1cccc(F)c1)N1CC[C@H]2[C@H](CO)Nc3ccc(C#Cc4cccc(F)c4)cc3[C@H]21,9.7
CC(C)(C)n1ncc2c(=O)n(CC(=O)c3ccccc3)cnc21,-82.1
Cn1cccc1C(=O)OCC(=O)NCc1ccc2c(c1)OCO2,-16.8
C[C@H]1CCCCO[C@@H](CN(C)Cc2ccc(C(F)(F)F)cc2)[C@@H](C)CN([C@@H](C)CO)C(=O)c2cc(NC(=O)Nc3cccc4ccccc34)ccc2O1,18.1[25 µM]
Cc1ccc(-c2ccccc2[C@@H]2[C@@H](C#N)N(C(=O)Cc3cccnc3)[C@@H]2CO)cc1,10.7[25 µM]
CCOC(=O)N(C)C[C@H]1OCc2ccccc2-c2ccccc2C(=O)N([C@@H](C)CO)C[C@H]1C,-14.7
C[C@@H]1CN([C@H](C)CO)C(=O)c2cc(NC(=O)Nc3cccc4ccccc34)ccc2O[C@@H](C)CCCCO[C@@H]1CN(C)Cc1ccc(C(F)(F)F)cc1,32.2[25 µM]
CCOC(=O)CC(S(=O)(=O)c1ccccc1)S(=O)(=O)c1ccccc1,97.4*
SMILES,BL2 CD40 inh
Cc1ccc(S(=O)(=O)N2CC[C@@H]3[C@H](CO)Nc4ccc(-c5ccc(C#N)cc5)cc4[C@@H]32)cc1,10.4[25 µM]
O=C1CCCn2cc(nn2)COC[C@@H](Cc2ccccc2)N1,-1.7
COc1ccc(Br)c(C(=O)NCCC(C)C)c1,0.4
CN1C(=O)c2cc(NC(=O)C3CCCC3)ccc2OC[C@H]2O[C@@H](CC(=O)NCc3ccccc3F)CC[C@H]21,-6.5
COCC(=O)N1CCCCN2[C@@H](CO)[C@H](c3ccc(-c4cccc(C)c4)cc3)[C@@H]2C1,-6.8[25 µM]
CO[C@H](C(=O)N(C)C[C@H]1OCc2ccccc2-c2c(n(C)c3ccccc23)C(=O)N([C@H](C)CO)C[C@@H]1C)c1ccccc1,-0.5[25 µM]
O=C(CCN1CCC(c2ccccc2)C1)c1cccs1 (stereo not given),34.6
CCCNC(=O)N1[C@H](CO)[C@H](c2ccc(C3=CCCC3)cc2)[C@@H]1CNC(C)=O,5.1
N#C[C@H]1[C@@H](c2ccccc2-c2ccccc2)[C@H](CO)N1C(=O)NC1CCCCC1,3.2
Cc1cc(C)nc(NC(=O)CN2C(=O)c3ccccc3S2(=O)=O)n1,4.2
CCOC(=O)C1CCN(C(=O)c2cccnc2)CC1,5.8
O=C(C[C@@H]1C[C@H]2c3cc(NC(=O)c4ccc5c(c4)OCO5)ccc3O[C@H]2[C@H](CO)O1)NCC(F)(F)F,-1.3[25 µM]
